Rows were chosen to be rich in hits. Some 7.3% of all compounds tested hit in one or more screens of this group.
Rab9 promoter act: activates the Rab9 promoter | Huh7 Rab9 promoter-luciferase reporter, luminescence, 24 h | Potency, µM (highest dose often 9.22 µM), without a hit: top-dose activation, negative = inhibition, usual class: activators | actives 2.8% (n = 320,000) | AID 485297; further: % of control where 0% means no effect; nearly all actives have a fitted effect of over 60% in size
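Huh7 reporter line, Rab9 promoter upstream of luciferase. Compound exposure 24 h at 37 °C in reduced-serum medium with 10% FBS. Read-out: luminescence.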
ELG1 genotox: genotoxicity induction in ELG1-luciferase HEK293T cells; HEK293T ELG1-luciferase reporter, luminescence, 16 h; Potency, µM (doses to about 46 µM), inactives show at the highest dose activity change, positive = activation, usual class: activators; actives 1.3% (n = 330,000); AID 504466; further: % of control where 0% means no effect; nearly all actives have a fitted effect of over 60% in size
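Cells (2,000/well) expressing the ELG1-luciferase fusion are dosed by pin tool and kept 16 hr at 37 °C, 5% CO2. Signal comes from ONE-Glo luciferase reagent after 30 min at room temperature.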
SMN2 splice enh: increases expression of the SMN2 splice variant. HEK293 SMN2-luciferase splicing reporter, luminescence, 30-36 h. Potency, µM (series often up to 46.1 µM), inactives show at the highest dose activity change, positive = activation, usual class: activators. actives 2.8% (n = 210,000). AID 1458; further: % of control where 0% means no effect; nearly all actives have a fitted effect of over 55% in size
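HEK293 cells carry an SMN2 […]–luciferase reporter in which exon 7 inclusion puts luciferase in frame. Cells were plated 10-12 h before compound addition, then incubated 30-36 h at 37C. ONE-Glo luminescence was read; sodium butyrate at 4.5 mM final served as control.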
NPC1 prom act: NPC1 promoter activation. Huh7 NPC1 promoter luciferase reporter, 24 h. Potency, µM (top dose mostly 9.22 µM), for inactives: top-dose activation, actives largely listed as activators. actives 2.4% (n = 320,000). AID 485313; further: % of control where 0% means no effect; nearly all actives have a fitted effect of over 60% in size
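Stable NPC1-promoter luciferase Huh7 line; cpd (DMSO) 24 h, 37 °C, 5% CO2; Amplite luciferase reagent 10 min RT; luminescence readout. qHTS format.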
FLuc counter: firefly luciferase modulation, counter-screen for miR-21 project. purified FLuc, Km substrates, luminescence inhibition. AID 588342. Potency, µM (highest dose often 57.5 µM), without a hit: at the highest dose activity change, negative = inhibition, hits mostly inhibitors. actives 6.9% (n = 360,000). P08659;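 further: plate controls were vehicle for no effect and reference inhibitor for full effect; nearly all actives have a fitted effect of over 55% in size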
Target sequence (P08659 whole entry, looked up): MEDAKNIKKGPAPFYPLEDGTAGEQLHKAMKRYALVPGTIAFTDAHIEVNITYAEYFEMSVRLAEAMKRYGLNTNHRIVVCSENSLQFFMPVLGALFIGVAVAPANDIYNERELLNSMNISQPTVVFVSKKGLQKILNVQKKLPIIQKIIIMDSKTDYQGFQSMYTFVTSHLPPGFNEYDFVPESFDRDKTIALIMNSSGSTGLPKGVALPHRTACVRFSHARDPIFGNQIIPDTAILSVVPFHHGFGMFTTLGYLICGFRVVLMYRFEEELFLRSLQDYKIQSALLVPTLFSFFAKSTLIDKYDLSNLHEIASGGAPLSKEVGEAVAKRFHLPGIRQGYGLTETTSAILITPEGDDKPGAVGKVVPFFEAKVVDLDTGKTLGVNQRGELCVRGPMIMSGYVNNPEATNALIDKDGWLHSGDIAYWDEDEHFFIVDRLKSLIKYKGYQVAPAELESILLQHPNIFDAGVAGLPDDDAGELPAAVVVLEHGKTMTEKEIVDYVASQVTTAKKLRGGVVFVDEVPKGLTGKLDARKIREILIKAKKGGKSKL
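Purified P. pyralis luciferase, 10 nM final, with Km-level 10 uM D-luciferin and 10 uM ATP in 50 mM Tris acetate pH 7.5, 10 mM Mg acetate, 0.01% Tween-20, 0.05% BSA; 6-point qHTS titration about 60 µM downward; luminescence read.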
uPA generation: inhibitors of cell surface uPA generation | cell surface uPA generation assay, qHTS | Potency, µM (series often up to 38.3 µM), without a hit: top-dose activity change, negative = inhibition, actives largely listed as inhibitors | actives 0.31% (n = 330,000) | AID 540303; active means well fitted inhibition curve with a large enough effect; inconclusive means small, poorly fitted or top-dose-only effect; inactive means no such curve, though single readings can be large or run the other way; tested in mouse RAW 264.7 cells; further: on the % scale 0 is the no-effect control and ±100 the full control effect; nearly all actives have a fitted effect of over 55% in size
* marks the source's active call; other numbers are inactive results; ? = inconclusive; . = no result given; [ ] = dose if it differs, or a comment. Unless noted, the call rests on the fitted dose curve; in most records, active means well fitted curve in the direction sought with a large enough effect; inconclusive means small, poorly fitted or top-dose-only effect, or another doubt; inactive means no such curve, though single readings can be large; an effect the other way counts as inactive or inconclusive. Potency means the concentration at half of the fitted maximal effect.

SMILES	Rab9 promoter act	ELG1 genotox	SMN2 splice enh	NPC1 prom act	FLuc counter	uPA generation
Cc1cnc(C(=O)OCC(=O)c2c[nH]c3ccccc23)cn1	1%	3%	.	-2%	-10%	2%
Cc1ccc(NC(=O)CN2C(=O)N/C(=C/c3cc(C)n(-c4cccc(C(=O)O)c4)c3C)C2=O)cc1	0%	3%	4%	-5%	?	5%
Cc1cc(/C=N/Nc2ccc([N+](=O)[O-])cn2)c(C)n1-c1ccccc1	3.5µM*	?	?	?	?	3%
Cc1cc(NCCCn2ccnc2)n2nc(C)c(-c3ccc(Cl)cc3)c2n1	0%	-1%	.	5%	15µM*	.
Cc1ccc2nc(NC(=O)COC(=O)c3ccccn3)sc2c1	?	0%	?	?	15µM*	-6%
Cc1ccc(NC(=O)Nc2nnc(-c3ccccc3F)s2)cc1	?	9%	.	?	-12%	1%
O=C(NCCCN1CCN(c2ccccc2)CC1)c1nnc(Cc2ccc(F)cc2)o1	.	.	.	.	0%	.
O=C(NCCc1ccccn1)c1ccc2nc(Cc3ccccc3F)oc2c1	2µM*	4.6µM*	.	2.8µM*	11µM*	-6%
CCN(CC)S(=O)(=O)c1ccc2c(c1)nc(CN(C)C(=O)Nc1cccc(Cl)c1)n2C	.	.	.	.	0%	.
CN(C)c1ccc(CNC(=O)c2ccc(Cn3c(SCc4ccccc4)nc4cccnc43)cc2)cc1	.	.	6%	.	2.7µM*	.
COc1ccc(C(CCN2CCCC2)c2c(OC)cc(OC)c3c(-c4ccccc4)cc(=O)oc23)cc1 (centres undefined)	-5%	1%	.	0%	2%	-11%
CCOC(=O)CN1C(=O)S/C(=C/c2cc(C)n(-c3ccccn3)c2C)C1=O	4µM*	17%	-6%	?	6µM*	-7%
Cc1ccc(Cl)c(OCC(=O)Nc2ccc3c(c2)OCCO3)c1	1.4µM*	14%	18µM*	2.8µM*	1.9µM*	-1%
Cc1ccccc1-c1noc(CSc2nnc(Cc3ccccc3)n2-c2ccc(F)cc2)n1	.	.	-2%	.	-14%	.
COc1ccc(CNC(=O)COCc2cc(-c3cccs3)on2)cc1	.	.	.	.	-1%	.
Cc1ccc(S(=O)(=O)c2nnn3c2nc(N2CCCC(C)C2)c2cc(Cl)ccc23)cc1C (centres undefined)	.	.	-6%	.	0%	.
CNC(=O)c1ccc(-c2nc(-c3ccccc3)cs2)cc1	4µM*	?	16µM*	?	9.5µM*	4%
Cc1ccc(OCCC(=O)OCC(=O)Nc2cc(S(=O)(=O)N(C)C)ccc2C)cc1	-2%	2%	0%	-5%	11µM*	-5%
Cc1ccc(Sc2ncccc2C(=O)NCc2cc([N+](=O)[O-])ccc2O)c(C)c1	4µM*	?	.	4µM*	8.5µM*	-5%
COc1ccc(OCC(=O)Nc2ccccc2O)cc1	?	9.2µM*	-7%	25%	21µM*	.
Cc1ccc(NC(=O)Cc2ccc(-n3c(C)nc4cccnc43)cc2)cc1C	.	.	.	.	-10%	.
O=C(CSc1nnc(NC2CCCCC2)s1)Nc1ccc(N2CCOCC2)cc1	14%	10%	-13%	17%	13µM*	-11%
COc1ccc(C2=NOC(Cn3nc(-c4ccccc4)cc3C(=O)O)C2)cc1 (centres undefined)	-5%	7%	.	0%	4.8µM*	?
Cc1cc(Cc2cc(Cc3cc(C)cc(C(C)(C)C)c3O)c(C)cc2C)c(O)c(C(C)(C)C)c1	.	.	4%[9.22 µM]	.	.	.
Cc1noc(C)c1COc1ccc(C(=O)NNC(=O)c2ccccc2O)cc1	-2%	-4%	.	5%	-2%	-9%
COCCn1c(-c2cccc([N+](=O)[O-])c2)nc2c1c(=O)[nH]c(=O)n2Cc1ccccc1	1%	1%	14%	0%	-2%	-5%
CCn1cnc2cc(NCc3ccc(C)cc3)ccc21	4µM*	8.2µM*	13µM*	2.8µM*	15µM*	-4%
C/C(=N\NC(=O)c1nc2ccccn2c1C)c1cc2ccccc2o1	3%	-6%	11%	-2%	-3%	.
Cc1ccnc(NS(=O)(=O)c2ccc(NC(=O)/C=C/c3ccccc3)cc2)n1	-4%	0%	.	0%	?	2%
